Reference: PubChem BioAssay AID1159580 (chemical genetic matrix, 2015)
About 2,000 (36%) of roughly 5,500 compounds were called active. Roughly 18% stayed inconclusive and do not appear here. Cut-off read from the data, not from the text of the source: active = normalized growth mostly below about 0.91 (no sharp cut-off); inconclusive = no clear call, values can overlap the other calls; inactive = mostly above about 0.92. The list shows a part of the results.

Test: chemical genetic growth profiling, strain panel (AID 1159580);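 note: tested at 20 µM; growth read once vehicle control cultures reached saturation at 30 °C; 1 = growth at the plate median or of vehicle wells; lower values mean less growth of the strain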
Settings: S. cerevisiae deletion strains, growth OD

Measured: normalized growth

COC(=O)/C(C)=C\CC12OC(C)(C)C3CC(C=C4C(=O)c5c(OC)c6c(c(CC=C(C)C)c5OC431)OC(C)(CCC=C(C)C)C=C6)C2=O (centres undefined)
inactive: locus YAL021C, strain ccr4, active compounds read low 0.991 | locus YAL026C, strain drs2, active compounds read low 1.02 | locus YAL030W, strain snc1, active compounds read low 1.03 | locus YBL061C, strain skt5, active compounds read low 1.02 | locus YBR009C, strain hhf1, active compounds read low 0.999 | locus YBR021W, strain FUR4, active compounds read low 1.03 | locus YBR023C, strain chs3, active compounds read low 1.01 | locus YBR171W, strain sec66, active compounds read low 1.03 | locus YBR229C, strain ROT2, active compounds read low 1.01 | locus YBR231C, strain swc5, active compounds read low 1.03 | locus YBR279W, strain paf1, active compounds read low 1.01 | locus YCL011C, strain gbp2, active compounds read low 1.02 | locus YCL016C, strain dcc1, active compounds read low 1.01 | locus YCL029C, strain bik1, active compounds read low 0.983 | locus YCL061C, strain MRC1, active compounds read low 1.01 | locus YCL069W, strain vba3, active compounds read low 1.02 | locus YCR088W, strain abp1, active compounds read low 1.02 | locus YDL005C, strain med2, active compounds read low 1.03 | locus YDL035C, strain GPR1, active compounds read low 0.964 | locus YDL040C, strain nat1, active compounds read low 1.01 | locus YDL074C, strain BRE1, active compounds read low 0.963 | locus YDL101C, strain DUN1, active compounds read low 1.01 | locus YDL185W, strain tfp1, active compounds read low 1.01 | locus YDL192W, strain arf1, active compounds read low 0.987 | locus YDR001C, strain nth1, active compounds read low 1.02 | locus YDR069C, strain doa4, active compounds read low 1.03 | locus YDR101C, strain arx1, active compounds read low 0.989 | locus YDR137W, strain rgp1, active compounds read low 0.946 | locus YDR150W, strain NUM1, active compounds read low 1.01 | locus YDR159W, strain sac3, active compounds read low 1.06 | locus YDR162C, strain NBP2, active compounds read low 0.941 | locus YDR195W, strain ref2 1.02 | locus YDR297W, strain sur2, active compounds read low 1.04 | locus YDR318W, strain mcm21, active compounds read low 0.982 | locus YDR334W, strain swr1, active compounds read low 1.02 | locus YDR335W, strain msn5, active compounds read low 1.02 | locus YDR388W, active compounds read low 0.985 | locus YDR392W, strain spt3, active compounds read low 0.966 | locus YDR502C, strain sam2, active compounds read low 0.979 | locus YEL003W, strain gim4, active compounds read low 1.01 | locus YEL037C, strain rad23, active compounds read low 1.01 | locus YEL061C, strain CIN8 (second series), active compounds read low 1.02 | locus YEL061C, strain CIN8, active compounds read low 1 | locus YER015W, strain faa2, active compounds read low 1.02 | locus YER016W, strain bim1, active compounds read low 1.01 | locus YER110C, active compounds read low 0.988 | locus YER111C, strain swi4, active compounds read low 1.02 | locus YER155C, strain BEM2 (second series), active compounds read low 1.02 | locus YER155C, strain BEM2, active compounds read low 1.01 | locus YER167W, strain BCK2, active compounds read low 0.993 | locus YFR010W, strain ubp6, active compounds read low 1.03 | locus YGL078C, strain dbp3, active compounds read low 0.989 | locus YGL086W, strain mad1, active compounds read low 0.974 | locus YGL167C, strain pmr1, active compounds read low 1.02 | locus YGL173C, strain kem1, active compounds read low 1.02 | locus YGL227W, strain vid30, active compounds read low 1.02 | locus YGL240W, strain doc1, active compounds read low 1.02 | locus YGL248W, strain PDE1, active compounds read low 0.986 | locus YGL253W, strain hxk2, active compounds read low 1.01 | locus YGR135W, strain pre9, active compounds read low 0.997 | locus YGR252W, strain gcn5, active compounds read low 0.987 | locus YHR013C, strain ard1, active compounds read low 0.996 | locus YHR027C, strain rpn1, active compounds read low 1.02 | locus YHR030C, strain SLT2, active compounds read low 1 | locus YHR079C, strain IRE1 (second series), active compounds read low 1 | locus YHR094C, strain hxt1, active compounds read low 1.01 | locus YHR129C, strain ARP1, active compounds read low 0.985 | locus YHR142W, strain chs7, active compounds read low 1.04 | locus YHR200W, strain rpn10, active compounds read low 0.991 | locus YIL066C, strain RNR3, active compounds read low 0.96 | locus YIL073C, strain SPO22, active compounds read low 0.878 | locus YIL125W, strain kgd1, active compounds read low 0.992 | locus YIR030C, strain dcg1, active compounds read low 0.989 | locus YJL092W, strain hpr5, active compounds read low 1.02 | locus YJL095W, strain BCK1 (second series), active compounds read low 1.01 | locus YJL095W, strain BCK1, active compounds read low 0.961 | locus YJL115W, strain asf1, active compounds read low 1.03 | locus YJL129C, strain trk1, active compounds read low 0.987 | locus YJL134W, strain LCB3, active compounds read low 1 | locus YJL154C, strain vps35, active compounds read low 1.02 | locus YJL164C, strain tpk1, active compounds read low 0.988 | locus YJL166W, strain qcr8, active compounds read low 1.01 | locus YJL168C, strain set2, active compounds read low 0.982 | locus YJL187C, strain SWE1 (second series), active compounds read low 0.976 | locus YJL187C, strain SWE1, active compounds read low 1.01 | locus YJR043C, strain POL32, active compounds read low 0.998 | locus YJR075W, strain HOC1, active compounds read low 0.999 | locus YKL009W, strain mrt4, active compounds read low 0.964 | locus YKL068W, active compounds read low 0.992 | locus YKL085W, strain MDH1 (second series), active compounds read low 0.993 | locus YKL085W, strain MDH1, active compounds read low 0.993 | locus YKL160W, strain elf1, active compounds read low 1.02 | locus YKR001C, strain vps1, active compounds read low 0.97 | locus YKR026C, strain gcn3, active compounds read low 1.02 | locus YKR091W, strain srl3, active compounds read low 1.01 | locus YLL001W, strain dnm1, active compounds read low 1 | locus YLL026W, active compounds read low 1.01 | locus YLL041C, strain sdh2, active compounds read low 1.02 | locus YLR027C, strain aat2, active compounds read low 1.01 | locus YLR039C, strain RIC1, active compounds read low 0.893 | locus YLR058C, strain SHM2, active compounds read low 0.993 | locus YLR102C, strain apc9, active compounds read low 1 | locus YLR221C, strain rsa3, active compounds read low 1.02 | locus YLR258W, strain gsy2, active compounds read low 1.03 | locus YLR262C, strain YPT6 (second series), active compounds read low 0.993 | locus YLR262C, strain YPT6, active compounds read low 0.986 | locus YLR268W, strain sec22, active compounds read low 0.961 | locus YLR320W, strain mms22, active compounds read low 1.01 | locus YLR330W, strain CHS5, active compounds read low 1.01 | locus YLR342W, strain FKS1 (second series), active compounds read low 0.977 | locus YLR342W, strain FKS1, active compounds read low 1.03 | locus YLR357W, strain rsc2, active compounds read low 1.01 | locus YLR370C, strain arc18, active compounds read low 1.01 | locus YLR371W, strain rom2, active compounds read low 1.02 | locus YLR384C, strain iki3, active compounds read low 1.01 | locus YLR418C, strain cdc73, active compounds read low 0.941 | locus YML016C, strain PPZ1, active compounds read low 0.994 | locus YML032C, strain rad52, active compounds read low 1 | locus YML120C, strain ndi1, active compounds read low 1.01 | locus YML124C, strain tub3, active compounds read low 0.994 | locus YMR058W, strain fet3, active compounds read low 1.02 | locus YMR078C, strain ctf18, active compounds read low 0.999 | locus YMR125W, strain sto1, active compounds read low 1.02 | locus YMR129W, active compounds read low 1.02 | locus YMR205C, strain PFK2, active compounds read low 0.993 | locus YMR223W, strain ubp8, active compounds read low 0.981 | locus YMR231W, strain pep5, active compounds read low 0.99 | locus YMR263W, strain SAP30, active compounds read low 1 | locus YMR307W, strain GAS1, active compounds read low 1.08 | locus YNL067W, strain RPL9B, active compounds read low 0.988 | locus YNL071W, strain lat1, active compounds read low 1.02 | locus YNL128W, strain TEP1, active compounds read low 0.991 | locus YNL209W, strain ssb2, active compounds read low 1.01 | locus YNL233W, strain BNI4, active compounds read low 0.988 | locus YNL248C, strain rpa49, active compounds read low 1.03 | locus YNL250W, strain rad50, active compounds read low 0.985 | locus YNL271C, strain bni1, active compounds read low 0.982 | locus YNL298W, strain CLA4, active compounds read low 0.976 | locus YNL307C, strain MCK1, active compounds read low 0.997 | locus YNL322C, strain KRE1 (second series), active compounds read low 1.01 | locus YNL322C, strain KRE1, active compounds read low 1 | locus YNR049C, strain mso1, active compounds read low 1.02 | locus YNR052C, strain pop2, active compounds read low 0.983 | locus YOL012C, strain htz1 0.825 | locus YOL147C, strain pex11, active compounds read low 0.991 | locus YOR001W, strain rrp6, active compounds read low 1.03 | locus YOR061W, strain CKA2, active compounds read low 0.984 | locus YOR069W, strain VPS5, active compounds read low 0.996 | locus YOR070C, strain gyp1, active compounds read low 1 | locus YOR080W, strain dia2, active compounds read low 1.02 | locus YOR083W, strain WHI5, active compounds read low 0.99 | locus YOR106W, strain vam3, active compounds read low 1 | locus YOR136W, strain idh2, active compounds read low 0.994 | locus YOR144C, strain elg1, active compounds read low 0.995 | locus YOR184W, strain ser1, active compounds read low 0.978 | locus YOR265W, strain rbl2, active compounds read low 1.01 | locus YOR270C, strain vph1, active compounds read low 1.05 | locus YOR290C, strain snf2, active compounds read low 0.991 | locus YOR316C, strain cot1, active compounds read low 0.986 | locus YPL051W, strain arl3, active compounds read low 0.995 | locus YPL078C, strain atp4, active compounds read low 1.03 | locus YPL106C, strain sse1, active compounds read low 1.01 | locus YPL240C, strain hsp82, active compounds read low 1.02 | locus YPL241C, strain CIN2, active compounds read low 1 | locus YPR119W, strain clb2, active compounds read low 0.992 | locus YPR141C, strain kar3, active compounds read low 0.985 | locus YPR163C, strain tif3, active compounds read low 0.975 | locus YPR167C, strain met16, active compounds read low 0.972 | strain wtn01, active compounds read low 0.984
